Screening results (PubChem)
Only some compounds are listed: those with a hit (about 7.2% of all), similar ones and a draw of the others.
Luciferase inh: firefly luciferase inhibition; P08659; purified firefly luciferase, luminescence, 8 min; Potency, µM (top dose mostly 57.1 µM), inactives show top-dose activity change, negative = inhibition, actives largely listed as inhibitors; actives 2.2% (n = 72,000); AID 411; note: % is set by controls: 0 for no effect and ±100 for the full control effect; nearly all actives have a fitted effect of over 40% in size
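qHTS concentration-response profiling: light output of P. pyralis luciferase with luciferin and 10 uM ATP, imidazole buffer pH 7.2. Read by luminescence after 8-min room-temperature incubation.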
TSHR ag: activates the human thyroid stimulating hormone receptor | Potency, µM (titrated, usually from 57.1 µM), without a hit: top-dose activation, most hits filed as activators | P16473 | actives 0.48% (n = 73,000) | AID 926 | HEK293-CNG-TSHR cells (CNG channel as cAMP sensor), membrane potential dye, cAMP; active = well fitted activation curve with a large enough effect in the main read-out, with a control signal flat, not every such curve was filed as active; inconclusive = small, poorly fitted or top-dose-only effect, or a change in a side signal; inactive = no such curve, though single readings can be large or run the other way; % of control where 0% means no effect;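 note: the control signal comes from parental cells without the receptor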
Target sequence (P16473 whole entry, looked up): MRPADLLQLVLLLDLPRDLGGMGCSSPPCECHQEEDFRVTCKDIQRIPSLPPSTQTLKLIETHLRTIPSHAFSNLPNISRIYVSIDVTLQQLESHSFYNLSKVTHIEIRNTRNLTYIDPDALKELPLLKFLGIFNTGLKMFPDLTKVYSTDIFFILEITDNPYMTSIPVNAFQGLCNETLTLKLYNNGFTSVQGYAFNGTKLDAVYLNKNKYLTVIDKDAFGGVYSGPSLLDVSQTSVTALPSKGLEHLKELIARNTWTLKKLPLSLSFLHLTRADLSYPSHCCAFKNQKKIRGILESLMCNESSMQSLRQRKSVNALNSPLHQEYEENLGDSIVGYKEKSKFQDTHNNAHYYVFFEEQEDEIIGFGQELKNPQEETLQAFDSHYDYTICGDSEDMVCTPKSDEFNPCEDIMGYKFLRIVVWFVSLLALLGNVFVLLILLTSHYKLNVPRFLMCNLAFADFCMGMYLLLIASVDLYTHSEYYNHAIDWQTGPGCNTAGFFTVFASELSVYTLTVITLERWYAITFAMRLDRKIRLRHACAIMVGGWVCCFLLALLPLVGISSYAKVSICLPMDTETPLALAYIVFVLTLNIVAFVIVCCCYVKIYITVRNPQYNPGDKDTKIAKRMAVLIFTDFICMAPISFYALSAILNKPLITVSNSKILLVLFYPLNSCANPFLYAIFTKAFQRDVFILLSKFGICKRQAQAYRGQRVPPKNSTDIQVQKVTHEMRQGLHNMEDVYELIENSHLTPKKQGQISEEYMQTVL
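HEK 293 cells stably expressing TSHR and a modified CNG channel, with CNG-only parental cells as counterscreen, were preloaded 60 min at room temperature with membrane potential dye containing 100 uM RO 20-1724. Compound exposure was 30 min, and depolarization was read as fluorescence at 590 nm.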
ERK AVP inh: blocks ERK signaling stimulated by vasopressin. AID 995. Potency, µM (series often up to 57.5 µM), inactives show at the top dose activity, negative = inhibition, actives largely listed as inhibitors. actives 0.99% (n = 72,000). HEK293-V1b, vasopressin-stimulated pERK AlphaScreen; note: % is set by controls: 0 for no effect and ±100 for the full control effect; nearly all actives have a fitted effect of over 55% in size
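HEK293 cells stably expressing V1b receptor, preincubated 30 min at 37 °C with compound, then stimulated 5 min with 25 nM vasopressin. Phospho-ERK by AlphaScreen SureFire after 5 h RT; normalized to DMSO and vasopressin; AC50 by Hill fit.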
PK Bst: modulators of Bacillus stearothermophilus pyruvate kinase | purified pyruvate kinase, luminescence ATP production; ribose 5-phosphate activator present at AC10 | Potency, µM | actives 1.2% (n = 51,000); in the data active = potency below about 11 µM; inconclusive = mostly about 12 µM to 25 µM;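 the screen sought inhibitors and activators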;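 note: scaled between full activation by ribose 5 phosphate and full inhibition by luteolin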
HEK293 cAMP cs: parental HEK293 cAMP activation (counter-screen). AID 938. actives 2.5% (n = 73,000). Potency, µM (titrated, usually from 57.1 µM), for the others: top-dose activation, actives largely listed as activators. parental HEK293 CNG cAMP sensor, membrane potential fluorescence; note: % of control where 0% means no effect; nearly all actives have a fitted effect of over 55% in size
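Counterscreen for endogenous-receptor signalling: CNG-channel HEK 293 cells report cAMP rise by membrane depolarization. After 60 min dye equilibration with 100 uM RO 20-1724, compounds incubated 30 min before bottom-read fluorescence at 590 nm.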
Tau filament bind: binders of human tau filaments. P10636. recombinant tau filaments, thioflavin S fluorescence, 15 h; filaments grown with octadecylsulfate alongside compound. Potency, µM (titrated, usually from 57.1 µM), without a hit: top-dose activity change, negative = inhibition. actives 2% (n = 71,000). AID 596;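 note: % is set by controls: 0 for no effect and ±100 for the full control effect; actives lower thioflavin S fluorescence by blocking filaments or displacing dye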
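Recombinant tau protein (human, 1 uM final) plus 30 uM ODS in HEPES pH 7.4 with NaCl, DTT and thioflavine S. Compound present from the start; fluorescence at 510 nm after 15 h, 37 C.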
An asterisk follows results filed as active; [ ] = another dose, or the depositor's remark. Unless noted, calls come from the whole dose curve; as a rule, active = well fitted curve in the direction sought with a large enough effect; inconclusive = small, poorly fitted or top-dose-only effect, or another doubt; inactive = no such curve, though single readings can be large; an effect the other way counts as inactive or inconclusive. Potency is the fitted concentration of half-maximal effect.

What do the screens show for `CCn1nnnc1NCc1cccn1C`?
Luciferase inh: -1%; TSHR ag: inconclusive; ERK AVP inh: 13%; PK Bst: >57; HEK293 cAMP cs: 25µM*; Tau filament bind: 34%

What do the screens show for `N[C@H](Cc1ccc(O)c(I)c1)C(=O)O`?
Luciferase inh: -7%; TSHR ag: -1%; HEK293 cAMP cs: 2%; Tau filament bind: -1%

How did N#CCCn1c(=O)c(-c2cccc(C#N)c2)nc2cnc(Oc3ccccc3)nc21 do in these assays?
Luciferase inh: 1%[11.4 µM]; TSHR ag: -9%; ERK AVP inh: inconclusive; HEK293 cAMP cs: 5%; Tau filament bind: -14%

What do the screens show for `CCC(C)(C(=O)NC1CCCC1)N(CC1CCCO1)C(=O)c1ccc2c(c1)OCO2` (stereo not given)?
Luciferase inh: -1%; TSHR ag: inconclusive; ERK AVP inh: 23%; PK Bst: >57; HEK293 cAMP cs: inconclusive; Tau filament bind: -8%

How did Oc1ccc(N=Cc2ccc(O)c(O)c2)cc1 do in these assays?
Luciferase inh: -15%; TSHR ag: -13%; ERK AVP inh: inconclusive; HEK293 cAMP cs: -1%; Tau filament bind: 6.3µM*

Results for CCOC(=O)CS(=O)(=O)c1nc(-c2ccc(F)cc2)cc(C(F)(F)F)n1 ?
Luciferase inh: -5%; TSHR ag: 15%; ERK AVP inh: inconclusive; PK Bst: 5.5*; HEK293 cAMP cs: 6%; Tau filament bind: -29%

What do the screens show for `O=C(c1csnn1)N1CCC[C@@]2(CCN(Cc3cc(C(F)(F)F)cc(C(F)(F)F)c3)C2)C1`?
Luciferase inh: 1%[11.4 µM]; TSHR ag: inconclusive; ERK AVP inh: -6%; HEK293 cAMP cs: inconclusive; Tau filament bind: -10%

How did c1ccc(CSc2nnc(-c3cccs3)n2Cc2ccco2)cc1 do in these assays?
Luciferase inh: -1%; TSHR ag: inconclusive; ERK AVP inh: -15%; PK Bst: >57; HEK293 cAMP cs: 25µM*; Tau filament bind: 17%

How did N#Cc1nc(-c2cccs2)oc1N1CCN(c2ccccc2)CC1 do in these assays?
Luciferase inh: 0%; TSHR ag: inconclusive; ERK AVP inh: -17%; HEK293 cAMP cs: 20µM*; Tau filament bind: 34%

How did O=C(N=c1nc2ccccn2s1)c1ccccc1 do in these assays?
Luciferase inh: 0.79µM*; TSHR ag: -2%[11.4 µM]; ERK AVP inh: -3%; PK Bst: 1.1*; HEK293 cAMP cs: -6%; Tau filament bind: -8%

Results for CCOc1ccc(C(=O)COC(=O)CC)cc1 ?
Luciferase inh: 16µM*; TSHR ag: 9%; ERK AVP inh: -9%; HEK293 cAMP cs: 3%; Tau filament bind: -3%

What do the screens show for `COc1ccccc1NC(=O)Cn1nnc(C(=O)Nc2ccccc2)c1N`?
Luciferase inh: -3%; TSHR ag: -3%; ERK AVP inh: -16%; PK Bst: >57; HEK293 cAMP cs: 7%; Tau filament bind: 6%

How did O=C(CSc1nc(-c2ccccc2)nc2c1CCCC2)N1CCOCC1 do in these assays?
Luciferase inh: 2%; TSHR ag: 13µM*; ERK AVP inh: -9%; PK Bst: >57; HEK293 cAMP cs: 23%; Tau filament bind: -19%

What do the screens show for `CCCCCCCCCCCCCc1ccco1`?
ERK AVP inh: 9%

Results for O=C(O)c1ccc(CSc2nnnn2C2CCCCC2)cc1 ?
Luciferase inh: 0%; TSHR ag: 4%; ERK AVP inh: -28%; PK Bst: >57; HEK293 cAMP cs: 9%; Tau filament bind: -1%

Results for CCOc1ccc2[nH]c(=O)c(C(c3nnnn3C3CCCCC3)N3CCN(CC)CC3)cc2c1 (stereo not given) ?
Luciferase inh: 3%; TSHR ag: 8%; ERK AVP inh: 24%; PK Bst: >57; HEK293 cAMP cs: 6%; Tau filament bind: 10%

What do the screens show for `Cc1cc(C(=O)Cn2nnc3ccccc3c2=O)c(C)n1Cc1cccs1`?
Luciferase inh: 6.3µM*; TSHR ag: inconclusive; ERK AVP inh: 2%; PK Bst: 5.7*; HEK293 cAMP cs: inconclusive; Tau filament bind: -9%

What do the screens show for `C=CCOC(=O)c1[nH]c2c(c1C)C(=O)CC(c1cc(OC)c(OC)c(OC)c1)C2` (stereo not given)?
Luciferase inh: -1%; TSHR ag: inconclusive; ERK AVP inh: inconclusive; HEK293 cAMP cs: inconclusive; Tau filament bind: 39%

How did COc1ccc2c(c1)Cc1sc(NC(=O)c3cccs3)nc1-2 do in these assays?
Luciferase inh: -16%; TSHR ag: 8%; ERK AVP inh: inconclusive; HEK293 cAMP cs: -22%; Tau filament bind: 25µM*

Results for Cc1ccc(C)c(NS(=O)(=O)c2cc(C(=O)O)ccc2Cl)c1 ?
TSHR ag: 5%; HEK293 cAMP cs: -17%

How did Cc1c(C2CCN(CCc3ccccc3)CC2)noc1-c1ccc(Cl)cc1 do in these assays?
Luciferase inh: 2%; TSHR ag: inconclusive; ERK AVP inh: -20%; HEK293 cAMP cs: -30%; Tau filament bind: -29%

What do the screens show for `O[Si@](CCCN1CCCCC1)(c1ccc(F)cc1)C1CCCCC1`?
Luciferase inh: 3%; TSHR ag: inconclusive; ERK AVP inh: 23%; HEK293 cAMP cs: inconclusive; Tau filament bind: -2%

How did CCOC(=O)N/N=C1/C[C@@H](O)[C@@H](O)[C@@H]2[C@@H]3C(=O)N(Cc4ccccc4)C(=O)[C@H]3CC[C@@H]12 do in these assays?
Luciferase inh: -1%[11.4 µM]; TSHR ag: -4%[11.4 µM]; ERK AVP inh: 3%[11.5 µM]; HEK293 cAMP cs: 0%[11.4 µM]

How did CCC(=O)Nc1ccc2oc(-c3cccc(C)c3)nc2c1 do in these assays?
Luciferase inh: 2.5µM*; TSHR ag: -6%; ERK AVP inh: -13%; PK Bst: 2.1*; HEK293 cAMP cs: 4%; Tau filament bind: 17%

Results for O=S(=O)(O)c1cc(O)c2c(O)c(N=Nc3cccc4ccccc34)c(S(=O)(=O)O)cc2c1 ?
Luciferase inh: -25%[11.4 µM]; TSHR ag: -9%[11.4 µM]; ERK AVP inh: inconclusive; HEK293 cAMP cs: -5%[11.4 µM]; Tau filament bind: inconclusive

Results for CCC(=O)Nc1ccc2c(c1)nc1n2CCSC1 ?
Luciferase inh: -7%; TSHR ag: 6%; ERK AVP inh: -5%; PK Bst: >57; HEK293 cAMP cs: -5%; Tau filament bind: -15%
